Sampled rows, rich in hits. Any-hit rate of the full collection: about 4.3%.
rCAG RNA binder – binds r(CAG) RNA repeats; AID 651821; inhibition, % at 3 µM; actives 1.3% (n = 370,000); r(CAG) RNA repeat, TO-PRO-1 dye displacement fluorescence;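 active means inhibition above the plate cutoff, the mean of all test compounds on that plate plus 3 SD, cut at about 35% in these data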;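 further: 0% = DMSO alone and 100% = 100 µM mitoxantrone as full dye displacement; higher means more dye released from RNA so lower well fluorescence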
NadD block – blocks S. aureus nicotinate mononucleotide adenylyltransferase. purified NadD enzyme, colorimetric absorbance read-out. inhibition, % at 20 µM. actives 0.78% (n = 360,000). AID 602399; in the data active means inhibition above about 26%
FAS TE block – inhibitors of human fatty acid synthase thioesterase domain. P49327. recombinant FAS-TE, OMFH fluorogenic substrate, fluorescence endpoint. inhibition, % at 15 µM. actives 0.67% (n = 360,000);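 active means compounds whose normalised, plate-corrected inhibition of enzyme fluorescence in the single-dose primary screen is 50% or more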;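 further: 0% = DMSO with enzyme and 100% = substrate without enzyme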
NR3A LBD binder – NR3A (human) ligand-binding domain modulation | NR3A LBD differential scanning fluorimetry, Tm shift; 0% = protein alone, 100% = glycine-bound protein | AID 1259313 | Tm shift relative to glycine control, % at 25 µM | actives 2.5% (n = 340,000);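 active means melting temperature shift of at least 10% of the positive control shift, at one fixed dose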
Active calls of the source: *; x = not tested or not shown.

SMILES	rCAG RNA binder	NadD block	FAS TE block	NR3A LBD binder
Cc1cc(C)nc(N/N=C/c2c[nH]c3ccccc23)n1	-4	6	-8	1
COc1ccc(Cn2ccc3ccc(-c4ccc5ccn(C(=O)c6ccccc6OC)c5c4)cc32)cc1	15	x	x	x
O=C(O)CC/C(=C\c1ccccc1[N+](=O)[O-])c1nc2ccccc2s1	19	0	1	0
CSCCCNC(=O)Cn1nc(Cc2ccncc2)c2ccccc2c1=O	4	x	x	x
Cc1ccc(NC(=S)NCc2ccc3[nH]c4c(c3c2)CCCC4)cc1	10	7	10	11*
C=Cc1ccc(C(=O)N(Cc2ccc(F)cc2)C(C(=O)N(C)C2CCCC2)c2ccc(OC)c(OC)c2)cc1 (centres undefined)	5	x	x	x
CN1OC[C@@H]2CN(Cc3ccc4c(c3)OCO4)[C@H](c3ccc(-n4ccnc4)cc3)C[C@@H]21	3	x	x	x
COc1ccc(NC(=O)Nc2nc(C(N)CC(C)C)cs2)cc1 (centres undefined)	28	-4	-4	x
COc1ccc(/C=C(/NC(=O)c2ccc(OC)c(OC)c2)C(=O)NCCc2c[nH]c3ccccc23)cc1	4	-2	-3	1
O=C(/C=C/Nc1cccc(F)c1)c1ccco1	-1	-2	2	28*
CCOc1ccc(NC(=O)CNc2ccc(C)cc2Cl)cc1	-1	-7	17	34*
CSc1ccc(/C=N/NC(=O)c2cccs2)cc1	2	-2	-1	13*
O=C(O)c1ccc(N=C2c3ccccc3-c3ccccc32)cc1	2	-2	1	2
Cc1noc(C)c1C(=O)OCC(=O)c1c[nH]c2ccccc12	3	5	-8	-1
O=C1N/C(=N\S(=O)(=O)Cc2ccccc2)S/C1=C/c1cc([N+](=O)[O-])ccc1O	71*	-7	-5	8
COC(=O)[C@]12C[C@H](CC(=O)NCc3cccc4ccccc34)C(=O)N(Cc3ccc(Cl)cc3Cl)C1=C[C@H](C(C)(C)C)O[C@@H]2C	6	x	x	x
CC(=O)Nc1cccc(OCc2cccc([N+](=O)[O-])c2)c1	2	-2	8	17*
O=C(Nc1ccc(NC(=S)NC(=O)c2cccs2)cc1)c1ccco1	7	-7	4	13*
O=[N+]([O-])c1cccc(/C=N\N=C2c3ccccc3-c3ccccc32)c1O	2	19	36	14*
CCOC(=O)C1=C(c2ccccc2)N=c2s/c(=C\c3cccc(O)c3)c(=O)n2C1c1cccs1 (centres undefined)	19	29	32	14*
CN(c1ccc(NC(=O)CCc2cn(Cc3ccc(Br)cc3)c3ccccc23)cc1)c1ccccn1	15	x	x	x
O=C(/C=C/c1ccc(S(=O)(=O)NCc2ccco2)cc1)N1CCN(c2ccccc2)CC1	-3	6	2	16*
Cc1onc(-c2ccccc2)c1C(=O)OCC(=O)Nc1ccc(Cl)cc1	-1	-10	22	2
CC(=O)NC(=S)Nc1ccccc1N1CCCCC1	1	-3	4	13*
CCc1nc2ccc(C(=O)NCCc3ccc(OC)c(OC)c3)cc2nc1CC	-10	10	-1	-3
SMILES	rCAG RNA binder	NadD block	FAS TE block	NR3A LBD binder
Cc1ccc(NC(=O)N/C=C/c2ccccc2)cc1	9	0	1	1
CCN1CCc2c(sc(NC(=S)NC(=O)c3ccccc3)c2C#N)C1	4	3	-20	0
Cc1cc(C)n(-c2nc3ccccc3s2)n1	0	0	13	0
CC(C)=CCc1c(O)ccc(C2COc3c(CC=C(C)C)c(O)cc(O)c3C2=O)c1O (centres undefined)	28	4	22	11*
CCOC(=O)c1c(-c2ccc(OC)cc2)oc2cc(Br)c(O)cc12	18	0	6	13*
CCC(C)N(C(C)CC)S(=O)(=O)c1ccc2[nH]c(=O)oc2c1 (centres undefined)	21	x	x	x
COc1ccc(C)cc1Nc1n[n+](-c2ccccc2)c(-c2ccc(SC)cc2)s1	4	12	-124	27*
O=C(CCc1ccccc1-c1ccccc1CCNC(=O)c1ccc(F)c(F)c1)NCc1ccccc1	-1	x	x	x
NNC(=O)c1ccc(-c2cccc([N+](=O)[O-])c2)o1	3	-16	2	-1
COc1ccc(-c2csc(NC(=S)NC(=O)c3cccs3)n2)cc1OC	31	8	12	10*
NS(=O)(=O)c1ccc(NC(=S)NCCc2ccccc2)cc1	3	-9	1	12*
Cc1snc(SCc2cccc(Cl)c2)c1C#N	2	-6	26	20*
COC(=O)c1ccc(NC(=O)c2ccc(NC(=O)c3ccco3)cc2)cc1	-4	9	-3	25*
COc1cccc(NC(=S)NN2CCN(C)CC2)c1	-3	-1	-8	12*
Cc1nn(-c2ccccc2)cc1/C=N/NC(=O)c1cccs1	-2	-1	1	20*
CCCCN1CC(COCc2ccccc2)Oc2cccc(Oc3ccc(F)cc3)c2S1(=O)=O (centres undefined)	6	0	24	13*
COc1ccc(OCC(=O)Nc2cccc(-c3nc4ccccc4[nH]3)c2)cc1	9	-4	8	20*
COc1cccc2cc(C(=O)CC3(O)C(=O)N(Cc4ccccc4)c4ccccc43)c(=O)oc12 (centres undefined)	9	2	-9	15*
Nc1nonc1-n1nnc(C(=O)N/N=C/c2cc(Br)ccc2O)c1CNc1ccccc1	35	53*	21	23*
CCc1ccc2oc(=O)cc(CN3CCOCC3)c2c1	-2	2	-3	10*
O=C(CSc1ccccc1)Nc1ccc2sccc2c1	4	-8	10	17*
CCOc1ccccc1NC(=S)N1CCN(c2ccc(OC)cc2)CC1	3	-1	5	10*
